How the values were obtained:
[1] = test system: Human papillomavirus type 1a protein E7 (residues 44-93); test: small molecules binding HPV E7 44-93 – biochemical, small-molecule microarray, residues 44-93, 635 nm fluorescence, primary screen (AID 1108); conditions: fluorescence 635 nm, higher = more signal;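 note: E7 fragment applied at 1 µg/mL in TBST for 1 h at 4 C; score combines spot fluorescence with its signal to noise ratio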
[2] = hepatitis C replication reporter changes, two-sided – Huh7 cells, luciferase reporter, HCV replication inhibitor project, primary screen (AID 1109); conditions: Huh7 HCV replicon luciferase reporter, 48 h; higher = more signal;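 note: huh7 hepatoma cells harbouring a luciferase neomycin HCV replicon reporter; luciferase luminescence as measure of HCV replicon replication; test concentration not given here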
[3] = target: Left-right determination factor 2 (Homo sapiens) (UniProt O00292); test: small molecules binding LEFTY2 protein – biochemical, small-molecule microarray, 635 nm fluorescence scan, primary screen (AID 1110); conditions: higher = more signal
Sequence of Left-right determination factor 2 (Homo sapiens) (O00292 whole entry, looked up): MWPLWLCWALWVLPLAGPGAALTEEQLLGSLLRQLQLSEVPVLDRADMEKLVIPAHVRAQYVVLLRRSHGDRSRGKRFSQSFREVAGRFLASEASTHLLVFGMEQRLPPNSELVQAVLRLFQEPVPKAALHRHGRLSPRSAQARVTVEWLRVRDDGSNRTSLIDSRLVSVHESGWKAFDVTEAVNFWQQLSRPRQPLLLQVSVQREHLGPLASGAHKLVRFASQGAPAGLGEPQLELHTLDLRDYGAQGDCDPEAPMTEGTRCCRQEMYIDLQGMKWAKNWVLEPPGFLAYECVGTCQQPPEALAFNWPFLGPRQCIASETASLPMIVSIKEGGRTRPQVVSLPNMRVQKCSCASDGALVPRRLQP

[4] = target: Calmodulin-1 (Homo sapiens) (UniProt P0DP23); test: small molecules binding calmodulin-1 with EGTA – biochemical, small-molecule microarray, Cy5-labelled CALM1, profiling panel (AID 1111); conditions: Cy5-CALM1 binding fluorescence, higher = more signal;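 note: labelled calmodulin applied in Tris saline Tween buffer holding calcium plus EGTA and DTT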
[5] = target: Calmodulin-1 (Homo sapiens) (UniProt P0DP23); test: small molecules binding Ca-loaded calmodulin-1 – biochemical, small-molecule microarray, Cy5-labelled CALM1, plus calcium, artefact control for SMM control-protein annotation, profiling panel (AID 1112); conditions: Cy5-CALM1 binding fluorescence, higher = more signal;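 note: score merges spot fluorescence with signal to noise from triplicate slides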
[6] = probe aWnt5a binding to arrayed compounds – biochemical, biotinylated probe, 635/667 nm fluorescence, primary screen (AID 1113); conditions: small-molecule microarray, higher = more signal;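 note: score merges 667 nm fluorescence intensity with signal-to-noise per printed feature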
[7] = probe aShh binding to arrayed compounds – biochemical, biotinylated probe, 635/667 nm fluorescence, primary screen (AID 1114); conditions: small-molecule microarray, higher = more signal;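 note: probe is biotin-labelled aShh protein from a stem cell growth factor screen; measures binding of labelled protein to compounds printed on the slide; score merges feature fluorescence at 667 nm with signal-to-noise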
[8] = probe aNog binding to arrayed compounds – biochemical, biotinylated probe, 635/667 nm fluorescence, primary screen (AID 1115); conditions: small-molecule microarray, higher = more signal;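 note: probe is biotinylated aNog protein used at 0.15 µg/mL for 1 h at 4 C; z-score combines 667 nm fluorescence of each spot with its signal to noise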
[9] = target: Torsin-1A-interacting protein 1 (Homo sapiens) (UniProt Q5JTV8); test: compound microarray binding of lysate hLAP1 – cell lysate, small-molecule microarray, COS7 lysate, 635/667 nm fluorescence, primary screen (AID 1116); conditions: 635 nm fluorescence, higher = more signal
Sequence of Torsin-1A-interacting protein 1 (Homo sapiens) (Q5JTV8 whole entry, looked up): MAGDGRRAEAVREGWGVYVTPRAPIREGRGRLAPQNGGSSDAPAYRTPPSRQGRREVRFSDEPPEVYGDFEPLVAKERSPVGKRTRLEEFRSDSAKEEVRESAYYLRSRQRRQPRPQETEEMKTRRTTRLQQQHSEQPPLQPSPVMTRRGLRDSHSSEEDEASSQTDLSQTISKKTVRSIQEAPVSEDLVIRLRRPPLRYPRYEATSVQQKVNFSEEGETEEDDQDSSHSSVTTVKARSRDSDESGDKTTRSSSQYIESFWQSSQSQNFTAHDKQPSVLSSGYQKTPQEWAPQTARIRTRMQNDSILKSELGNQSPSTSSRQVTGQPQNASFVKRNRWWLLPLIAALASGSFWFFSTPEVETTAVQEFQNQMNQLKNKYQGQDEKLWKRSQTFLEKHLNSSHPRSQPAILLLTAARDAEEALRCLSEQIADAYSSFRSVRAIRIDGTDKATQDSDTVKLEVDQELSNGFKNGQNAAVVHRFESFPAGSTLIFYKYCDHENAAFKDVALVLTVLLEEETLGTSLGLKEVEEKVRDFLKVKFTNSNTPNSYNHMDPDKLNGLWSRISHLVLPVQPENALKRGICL

[10] = target: Alpha-bungarotoxin (Bungarus multicinctus) (UniProt P60615); test: compounds binding labelled alpha-BTX control protein – biochemical, small-molecule microarray, Alexa647 label, 635/667 nm fluorescence, artefact control for SMM control protein annotation, profiling panel (AID 1117); conditions: alpha-BTX-A647 binding fluorescence, higher = more signal
Sequence of Alpha-bungarotoxin (Bungarus multicinctus) (P60615 whole entry, looked up): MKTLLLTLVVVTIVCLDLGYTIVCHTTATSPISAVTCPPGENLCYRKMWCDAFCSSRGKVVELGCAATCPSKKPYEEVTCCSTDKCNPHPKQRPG

SMILES | composite z-score [1] | z-score [2] | composite z-score [3] | composite z-score [4] | composite z-score [5] | composite z-score [6] | composite z-score [7] | composite z-score [8] | composite z-score [9] | composite z-score [10]
COc1cccc(OC)c1C(=O)O[C@H]1[C@@H]2OC(=O)[C@H](Cc3cccc(Br)c3)C/C=C/C[C@@H](Cc3cccc(Br)c3)C(=O)O[C@H]2[C@@H](OC)O[C@@H]1CO | 0.479 | -2.37 | 0.309 | -0.108 | -0.0545 | -0.0869 | 0.111 | 0.113 | 0.482 | 0.528
Cc1ccc(S[C@]2(C(=O)NCCN3CCOCC3)CC(=O)N(C3CCCCC3)[C@@H]2c2ccc(CO)cc2I)cc1 | 1.46 | -3.05 | 0.134 | 0.562 | 0.326 | 0.0214 | 0.23 | -0.0098 | 1.37 | 1.23
COc1ccc([Si](C)(C)[C@H]2[C@H](CC(=O)N3Cc4ccccc4C[C@H]3CO)O[C@@]3(C(=O)N(Cc4cccc(N5C(=O)c6cccc7cccc5c67)c4)c4ccccc43)[C@@H]2C)cc1 | 1.19 | -4.08 | 0.633 | -0.144 | -0.836 | -0.0316 | -0.0778 | 1.11 | 0.302 | 2.33
NC(=O)NCC#Cc1ccc2c(c1)[C@]1(C(=O)N2)[C@H](C(=O)N2CCCCCCC2)[C@H]2C(=O)O[C@H](c3ccccc3)[C@H](c3ccccc3)N2[C@@H]1c1ccc(O)cc1 | 0.0787 | -1.13 | 0.953 | 2.38 | 0.509 | 0.754 | 1.54 | 2.78 | 2.19 | 2.01
O=C1N(Cc2ccccc2)c2ccccc2[C@H]2OC(c3ccc(OCCCO)cc3)=N[C@@]12Cc1ccccc1 | 1.03 | -2.48 | -0.116 | 0.244 | -0.0364 | 0.067 | 1.06 | 0.798 | 0.498 | 1.81
CC1CC/C=C\[C@H]2OC34C=CCN(CCN5CCOCC5)C(=O)[C@H]3N(CCCCCCO)C(=O)[C@@H]4C2C(=O)O1 (stereo not given in full) | -1.14 | -0.709 | -1.12 | -0.482 | -0.42 | -0.232 | -0.154 | -0.305 | -0.933 | -0.307
COCCOC(=O)N1C(=O)[C@@]2(c3cc(C#CC4(O)CCCCCC4)ccc31)[C@H](C(=O)NC[C@H](O)c1ccccc1)[C@H]1C(=O)O[C@H](c3ccccc3)[C@H](c3ccccc3)N1[C@@H]2c1ccc(O)cc1 | -0.132 | -0.68 | 0.0174 | 1.37 | -0.112 | 0.0718 | -0.0055 | -0.111 | 1.14 | 1.61
CC(=O)NCCCC[C@@H]1NC(=O)[C@@H]2C[C@H](C(=O)NCCCCCC[N+](C)(C)C)[C@H](c3ccc(O)cc3)N2C1=O | 1.11 | 0.825 | 0.943 | -0.504 | -0.901 | -0.15 | 0.0278 | -0.347 | 0.343 | -0.659
CC(=O)n1cc(C(O)C2C=CC3C(=O)N(c4ccccc4)C(=O)C3N2Nc2ccccc2F)c2ccccc21 (stereo not given) | 1.13 | -0.159 | -0.747 | 1.64 | -0.494 | -0.0566 | 0.0723 | -0.305 | 0.488 | 0.403
CC(=O)c1ccc(C(O)C2C=CC3C(=O)NC(=O)C3N2Nc2ccc(Cl)cc2Cl)cc1 (stereo not given) | 0.18 | -0.38 | -0.16 | 0.594 | 0.468 | -0.0161 | 0.522 | 1.25 | 0.0338 | 0.186
Cc1ccccc1C(O)C1C=CC2C(=O)N(c3ccccc3)C(=O)C2N1Nc1ccccc1F (stereo not given) | 1.34 | 1.97 | -0.0612 | 2.36 | 0.789 | 0.156 | 0.232 | 1.81 | 1.78 | 1.83
COCCOC(=O)N1C(=O)[C@@]2(c3cc(C#CCC(C(=O)OC)C(=O)OC)ccc31)[C@H](C(=O)N1CCCCCCC1)[C@H]1C(=O)O[C@H](c3ccccc3)[C@H](c3ccccc3)N1[C@@H]2c1ccccc1OCCO | 1.32 | -2.25 | 1.09 | 2.56 | 1.63 | 0.931 | 2.96 | 3.14 | 3.82 | 2.51
CC(C)C[C@@H]1NC(=O)[C@@]23C(=O)N[C@@H](Cc4ccccc4)C2[C@H](C)[C@@]2(C)O[C@H]2C3/C=C/C/C=C\CNC(=O)[C@@H](CC(C)C)NC1=O (stereo not given in full) | 0.741 | 0.052 | 0.567 | -0.475 | -0.674 | -0.101 | -0.238 | -0.35 | 0.403 | 0.322
C=C(CCCC)C(=O)CC[C@H](OC(C)=O)c1ccccc1OCCO | -0.0354 | -3.4 | 0.549 | -0.592 | -1.13 | -0.0182 | 0.0121 | -0.234 | 0.173 | -0.106
COCCOC(=O)N1C(=O)[C@@]2(c3cc(C#Cc4ccc(OC)cc4)ccc31)[C@H](C(=O)Nc1nc3ccccc3s1)[C@H]1C(=O)O[C@H](c3ccccc3)[C@H](c3ccccc3)N1[C@@H]2c1ccccc1OCCO | 0.773 | -1.43 | 0.615 | 1.5 | 0.747 | -0.299 | -0.138 | -0.7 | 0.188 | 0.968
CC(C)CNC(=O)[C@@]1(C)c2ccccc2C(=O)N(Cc2cc(F)cc(C(F)(F)F)c2)[C@H]1c1ccc(CO)cc1 | 1.35 | -0.732 | 0.0867 | 0.0765 | 0.0987 | -0.17 | 0.0639 | 0.341 | 1.98 | 0.884
COc1cc2c(cc1O)C(c1ccc(CN3CCCC3)cc1)N(Cc1ccc([N+](=O)[O-])o1)CC2 (stereo not given) | -1.17 | -1.05 | 0.313 | 0.383 | 0.958 | -0.167 | -0.193 | 0.0692 | 1.12 | 0.951
C=CCNC(=O)[C@@H]1[C@H]2C(=O)O[C@H](c3ccccc3)[C@H](c3ccccc3)N2[C@H](c2ccccc2OCCO)[C@@]12C(=O)N(C(=O)OCCOC)c1ccc(C#CCCO)cc12 | 1.34 | -1.82 | 0.0333 | 1.66 | 0.428 | -0.006 | 0.131 | -0.305 | 0.87 | 0.274
CCCC[C@@H]1C[C@H]1[C@@H](NC(=O)Cc1ccccc1)c1ccc(Cl)cc1 | 1.37 | -1.79 | -0.496 | 2.44 | 1.53 | 0.225 | 1.47 | 0.905 | 1.12 | 2.14
COC(=O)[C@@]1(Cc2ccc(F)cc2)[C@H]2c3cc(C(=O)N4CCCC4)n(CCO)c3C[C@H]2CN1C(=O)c1ccccc1 | 0.0213 | -1 | -0.83 | -0.07 | 0.723 | 0.229 | 0.381 | -0.662 | 0.956 | -0.063
COC(=O)[C@@]1(Cc2ccccc2)[C@@H]2[C@@H](CC(=O)[C@H]2CC(=O)C(=O)N(C)C)CN1C(=O)c1ccccc1 | 0.426 | -0.96 | -0.116 | 0.518 | 0.599 | 0.0078 | -0.0322 | 0.859 | 1.38 | 0.43
Cc1ccc(S[C@]2(C(=O)NCCCN(C)C)CC(=O)N(Cc3ccccc3Cl)[C@@H]2c2ccc(CO)cc2I)cc1 | -0.177 | -1.55 | -1.7 | 0.0681 | 0.283 | -0.1 | -0.0681 | 0.692 | 0.49 | 2.46
COc1ccc(C(O)C2C=CC3C(=O)N(C)C(=O)C3N2Nc2ccc([N+](=O)[O-])cc2[N+](=O)[O-])cc1OCc1ccccc1 (stereo not given) | 1.39 | 0.714 | -0.0506 | 0.211 | -0.0482 | 0.112 | 0.28 | 1.38 | 0.527 | 1.5
CCCCC(O)C1C=CC2C(=O)N(C)C(=O)C2N1Nc1ccccc1 (stereo not given) | 1.18 | -0.413 | -0.431 | 0.259 | 0.032 | 0.0044 | -0.301 | -0.0683 | 1.02 | 0.27
C=CCOC(=O)[C@H]1[C@@H]2C(=O)O[C@@H](c3ccccc3)[C@@H](c3ccccc3)N2[C@@H](c2ccc(OCCOC(=O)[C@@H]3C[C@@H]4C(=O)N[C@@H](Cc5ccccc5)C(=O)N4[C@@H]3c3ccc(O)cc3)cc2)[C@]12C(=O)Nc1ccccc12 | 1.35 | -1.85 | 0.747 | 1.48 | 0.0137 | -0.124 | -0.232 | 0.281 | 0.409 | 0.948
C=C(/C(=C/C[C@@H](OC(C)=O)c1ccccc1OCCO)c1cc(C(=O)OC)ccc1OC)C(C)C | 0.326 | -1.69 | -0.0061 | 0.543 | -0.692 | -0.0643 | -0.304 | 0.051 | 0.385 | -0.598
CC[C@H](C)C(=O)O[C@H]1CC[C@]2(C)C3=C(CCC2C1(C)C)[C@]1(C)CC[C@H]([C@H](C)CCCC(C)C)[C@@]1(C)CC3 (stereo not given in full) | 0.758 | -0.492 | 0.405 | -0.367 | -0.468 | -0.0462 | -0.0769 | -0.31 | 0.14 | 0.332
CC(C)CNC(=O)[C@@H]1c2ccccc2C(=O)N(Cc2ccccc2Cl)[C@H]1c1ccc(CO)cc1 | 1.07 | -0.249 | -1.09 | 0.0642 | -0.116 | -0.244 | -0.0813 | -0.0769 | 1.69 | -1.39
C=CCN1C(=O)[C@]2(O[C@H](CCn3cc([C@H](O)c4ccccc4)nn3)[C@@H]([Si](C)(C)c3ccc(OC)cc3)[C@@H]2C)c2cc(N3C(=O)c4cccc5cccc3c45)ccc21 | 0.87 | -4.4 | -0.744 | 0.313 | -0.58 | -0.156 | -0.0769 | -0.0809 | 0.404 | 1.39
CCCC[C@H]1OB(O)C[C@H]2C1=C(C)C[C@H]1C(=O)C=CC(=O)[C@H]12 | 1.04 | -2.52 | 0.686 | -0.321 | -0.741 | -0.132 | 0.0278 | -0.109 | 0.0514 | 0.178

Source: PubChem BioAssay
